Measured values published in PubChem BioAssay AID1259336 (Sattelle Laboratory, UCL Respiratory, Division of Medicine, …, 2017).
Active and inactive are the calls of the source. Rule as the data show it: active = log2 fold change growth below about -1.8; inactive = the rest.

Test: anthelmintic activity against nematode growth – whole organism, log2 fold change (AID 1259336);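 also: growth scored by imaging after five days at 20 °C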
Settings: C. elegans growth, anthelmintic screen; hits give low values

log2 fold change growth, inactive:
COc1cc(-c2cc(-c3ccc(S(C)(=O)=O)cc3)cnc2N)ccc1O -0.318, CCCn1c(CNc2ccccc2O)nc2ccccc21 0.228, C[C@H]1CCCCN1C(=O)NCCc1coc(-c2ccc(F)cc2)n1 0.0232, c1ccc(Oc2ccc(-c3cncc(-c4ccc5[nH]ccc5c4)n3)cc2)cc1 -1.03, Clc1ccc(CN2CCN(C3=NCCN3)CC2)cc1Cl 0.0846, CC1=Nc2ccc(Cl)cc2[C@@](O)(c2ccc(C)cc2)N1CCN1CCCCC1 0.034, N#Cc1nc(-c2ccccc2)oc1S(=O)(=O)c1ccc(Cl)cc1 0.277, Cc1ccc(NC(=O)c2nc[nH]c2C(=O)Nc2nc3ccccc3[nH]2)c(C)c1 -0.815, Cc1cc(C)c2cc(C(=O)NC3CCCCCCC3)[nH]c2c1 -0.0221, CCOc1ccc2cc(-c3nn(CC4CCN(C)CC4)c4ncnc(N)c34)ccc2c1 0.151, Cc1nc(-c2ccccn2)nc(N2CC[C@H](Cc3ccccc3)C2)c1Cl -1.52, CC(C)c1ncc(-c2ccncc2)c(C2CCC(CNC(=O)c3cccnc3)CC2)n1 (stereo unspecified) -0.0296, CC1(C)Cc2c(c(N3CCOCC3)nc3snc(Br)c23)CO1 0.562, NCCN(C(=O)c1ccc(Cl)cc1Cl)c1ccc(OCc2ccc(Cl)cc2)cc1 -0.0401, FC(F)(F)c1nnc2ccc(Cl)nn12 -0.128, COc1ccc(C2=NN(C3CCCCCC3)C(=O)C2(C)C)cc1OCCCCOc1ccc(-c2nn[nH]n2)cc1 -0.216
